Hit rate of the full screen: of about 360,000 compounds, about 25,000 (6.9%) were called active. Roughly 9% stayed inconclusive and do not appear here. The sample holds actives, similar compounds and a random draw of the others, so the mix is not that of the screen. Unmarked numbers belong to inactive results. Calls follow the shape of the dose curve; as a rule, active = well fitted inhibition curve with a large enough effect; inconclusive = small, poorly fitted or top-dose-only effect; inactive = flat fitted curve, though single readings scatter.
Potency is read from the fitted curve at half-maximal effect.

Sequence of Luciferin 4-monooxygenase (Photinus pyralis) (P08659 whole entry, looked up): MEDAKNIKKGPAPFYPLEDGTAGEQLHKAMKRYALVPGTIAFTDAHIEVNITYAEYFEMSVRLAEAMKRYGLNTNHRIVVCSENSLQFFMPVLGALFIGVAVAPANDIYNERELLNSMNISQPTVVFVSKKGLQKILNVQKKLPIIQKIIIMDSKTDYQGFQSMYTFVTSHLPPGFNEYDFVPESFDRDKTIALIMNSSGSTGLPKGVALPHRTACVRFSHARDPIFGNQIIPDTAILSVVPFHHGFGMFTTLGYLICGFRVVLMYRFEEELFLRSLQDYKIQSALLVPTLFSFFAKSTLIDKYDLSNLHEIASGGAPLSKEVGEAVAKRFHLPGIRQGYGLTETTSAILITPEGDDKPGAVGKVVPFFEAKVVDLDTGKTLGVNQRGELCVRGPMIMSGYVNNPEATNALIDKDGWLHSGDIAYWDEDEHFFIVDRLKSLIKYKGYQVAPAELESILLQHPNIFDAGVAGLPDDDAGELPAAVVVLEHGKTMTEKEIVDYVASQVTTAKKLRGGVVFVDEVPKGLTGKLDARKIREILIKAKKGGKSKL

The target in the assay is Luciferin 4-monooxygenase (Photinus pyralis) (UniProt P08659). Kind of assay: qHTS profiling assay for firefly luciferase inhibitor/activator using purifed enzyme and Km concentrations of substrates (counterscreen for miR-21 project). Also: nearly all actives have a fitted effect of over 55% in size.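 As to activity change, negative = inhibition: plate controls were vehicle for no effect and reference inhibitor for full effect.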 Particulars: purified FLuc, luminescence inhibition; series mostly up to 57.5 µM; activity change, negative = inhibition: at the top concentration. The essentials:
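Purified P. pyralis luciferase (10nM final) with 10uM D-luciferin and 10uM ATP (Km levels) in 50mM Tris acetate pH 7.5, 10mM Mg acetate, 0.01% Tween-20, 0.05% BSA; qHTS 6-point titration, ~60 µM downward; luminescence read.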
For orientation: qHTS replaces the single test concentration by a dilution series.
As for `CCn1cc2nc(SCc3cccc(F)c3)n(CCc3ccccc3)c(=O)c2n1`, the “activity change, negative = inhibition” value was -12.6%.
With `O=C(Nc1cccc([N+](=O)[O-])c1)N1CCc2ccccc2C1`, the Potency was 21.3 µM (active).
With `O=C(Cc1c[nH]c2ccccc12)N/N=C/c1cccc(F)c1`, the “activity change, negative = inhibition” value is -15.3%.
On to `CC(=O)Nc1ccccc1NC(=O)c1cc(C)cc(C)c1`, for which the “activity change, negative = inhibition” value was 3.27%.
For `CSCc1ccc(C(=O)Nc2cc(C)cc(C)c2)cc1`, the Potency is 2.13 µM (active).
In the case of `COc1ccc(S(=O)(=O)NCCSc2nnnn2-c2ccccc2)cc1`, the “activity change, negative = inhibition” value is 7.96%.
Still for that read-out and setting: under `COc1ccc(CCN(Cc2cc3cccc(C)c3[nH]c2=O)C(=O)N2CCCC2)cc1OC` stands 2.09%.
As for `C=Cc1ccc(Cn2c(C(=O)OC)cc3sc(C)cc32)cc1`, the “activity change, negative = inhibition” value was 0.642%.
Take `c1csc(-c2cn3c(n2)SCC3)c1`: the “activity change, negative = inhibition” value was -22.6%.
In the case of `Cc1cc(C(=O)COC(=O)C2CC2)c(C)n1-c1ccc(F)cc1`, the Potency is 0.169 µM (active).
`Cc1c(-c2cccc(NC(=O)C(C)(C)C)c2)nc2ncccn12`: the “activity change, negative = inhibition” value was -5.1%.
Consider `Nn1c(SCC(=O)Nc2nccs2)nnc1-c1ccco1`, for which the “activity change, negative = inhibition” value was 1.42%.
On to `Cc1ccc(S(=O)(=O)n2nc(C)c(S(=O)(=O)N3CCCCCC3)c2C)cc1`, for which the “activity change, negative = inhibition” value is -7.72%.
In the case of `CCOc1ccc(C(=O)Nc2ccc(CN3CCOCC3)cc2)cc1Cl`, the Potency is 7.57 µM (active).
Regarding `O=C(CSCc1ccc(Cl)cc1)N1CCCCC1`, the Potency was 16.9 µM (active).
Consider `Cc1nn(Cc2ccccc2)c(Cl)c1C(=O)OC1CCOC1=O` (stereo not drawn), for which the “activity change, negative = inhibition” value was 2.71%.
On to `Cc1nc(Nc2ccc3c(c2)OCCO3)c2nnn(Cc3ccccc3Cl)c2n1`, for which the Potency was 26.9 µM (active).
As to `O=C(COc1ccccc1)Nc1ccc(C(=O)N2CCCC2)cc1`, the “activity change, negative = inhibition” value was -0.942%.
In the case of `O=c1[nH]nc(CSCc2ccccc2Cl)[nH]1`, the “activity change, negative = inhibition” value is 2.07%.
Still for that read-out and setting: under `CCOc1ccccc1NC(=O)CN1CCCN(Cc2cccc(Cl)c2)S1(=O)=O` stands -10.8%.
Turning to `C/C=C/c1ccc(OCCOc2ccc(C=O)cc2OC)c(OC)c1`, the “activity change, negative = inhibition” value was 11.6%.
`O=C1c2ccccc2C(=O)N1Cc1cc(-c2ccccc2Cl)no1`: the “activity change, negative = inhibition” value was -14%.
Same read-out and setting: under `Cc1c(Cl)cccc1NC(=O)Cn1cc(C(=O)c2cccs2)c2ccccc21` stands 0.0254%.
Consider `COc1cc(C(=O)OCc2ccc([N+](=O)[O-])cc2)cc(OC)c1OC`, for which the “activity change, negative = inhibition” value was 2.68%.
For `O=C1/C(=C\Nc2ccccc2)CCN1c1ncccn1`, the Potency is 23.9 µM (active).
As to `Cc1ccccc1Nc1nn2c(=O)c3ccc(C(=O)NCCc4ccc(Cl)cc4)cc3nc2s1`, the “activity change, negative = inhibition” value was -8.59%.
Turning to `Cc1ccc(C)c(NC(=O)NNC(=O)c2ccc3ccccc3c2O)c1`, the “activity change, negative = inhibition” value was -22.4%.
With `CCn1nc(C(=O)NNC(=O)C2CSC3(C)CCC(=O)N23)c2ccccc2c1=O` (stereo not drawn), the “activity change, negative = inhibition” value was 2.68%.
Regarding `CCCCC(=O)Nc1nnc(S(=O)(=O)N(C)Cc2ccco2)s1`, the “activity change, negative = inhibition” value is 1.16%.
In the case of `CSCCC(NC(=O)COc1ccccc1)C(=O)N(C)CC(=O)Nc1ccc(C)cc1` (stereo not drawn), the “activity change, negative = inhibition” value is -1.45%.
Regarding `Oc1oc(-c2ccccc2Br)nc1/C=N/c1ccccn1`, the Potency is 7.57 µM (active).
As for `O=C(c1ccccc1)c1ccc(C(=O)N2CCN(c3ccccc3)CC2)cc1`, the “activity change, negative = inhibition” value was 4.16%.
`COc1ccc(/C=C(/NC(=O)c2ccco2)C(=O)Nc2ccc(C(C)=O)cc2)cc1`: the “activity change, negative = inhibition” value is -4.55%.
For `CCOc1ccccc1CNC(=O)Nc1cn(CC(C)C)c(=O)c2ccccc12`, the “activity change, negative = inhibition” value was -8.92%.
On to `Cc1cc(NC(=O)CC(C)C)cc(-c2nc3ncccc3o2)c1O`, for which the “activity change, negative = inhibition” value was 2.31%.
On to `CC(=O)Nc1ccc(NC(=O)CSc2nnc(C3CC3)n2-c2ccccc2)cc1`, for which the “activity change, negative = inhibition” value was 1.21%.
Consider `Cc1cccc(OCC(=O)NCCCNC(=O)c2ccccn2)c1`, for which the “activity change, negative = inhibition” value was -1.63%.
Regarding `COc1ccc(C(=O)NC(C)CCc2ccccc2)c(OC)c1` (stereo not drawn), the “activity change, negative = inhibition” value is -0.702%.
Consider `CCCn1c(C2CCCN2c2nc(-c3ccc(OC)cc3)cs2)nc2ccccc21` (stereo not drawn), for which the “activity change, negative = inhibition” value was -4.67%.
For `C=CCc1cccc2cc(C(=O)OCC)c(=O)oc12`, the “activity change, negative = inhibition” value was -15.5%.
Consider `CCOC(=O)c1ccccc1NC(=O)CCc1c(C)nc2c(c1C)c(=O)n(C)c(=O)n2C`, for which the “activity change, negative = inhibition” value is -0.937%.
Regarding `Cc1nc2ccn(Cc3cccs3)c(=O)c2cc1C(=O)NCc1ccc(Cl)cc1`, the “activity change, negative = inhibition” value was -0.0141%.
Regarding `Cc1c(NC(=O)CSc2nnc(-c3cccnc3)n2N)c(=O)n(-c2ccccc2)n1C`, the “activity change, negative = inhibition” value is 5.52%.
For `COC(=O)c1c(NC(=O)C(=O)N2CCCCC2)sc2c1CC(C)(C)OC2`, the “activity change, negative = inhibition” value is 0.968%.
For the compound `Cc1cccc(NC(=O)c2cc3c(C)nn(-c4ccccc4)c3s2)c1`, the “activity change, negative = inhibition” value was -2.33%.
`O=C(NCCCN1CCCC1=O)c1ccc(S(=O)(=O)Nc2ccccc2)cc1`: the “activity change, negative = inhibition” value is -0.641%.
For `Cc1cccc(N2C(=O)c3ccc(C(=O)Nc4cccc(C(=O)O)c4)cc3C2=O)c1`, the Potency was 1.51 µM (active).
With `Cc1ccc(N2CC(NC(=O)Cc3cccs3)CC2=O)cc1` (stereo not drawn), the “activity change, negative = inhibition” value was -1.84%.
As to `N#C/C=C1\Sc2ccccc2C(=O)N1CC(=O)N1CCN(S(=O)(=O)c2ccccc2)CC1`, the Potency is 9.53 µM (active).
With `O=c1[nH]c(CN2CCOCC2)nc2cc(Cl)ccc12`, the “activity change, negative = inhibition” value was 2.21%.
For the compound `CCOc1cccc(C(=O)Nc2nnc(-c3cccs3)s2)c1`, the Potency was 1.51 µM (active).
As for `O=C(Nc1ccccc1-c1nc2ccccc2[nH]c1=O)c1cccs1`, the “activity change, negative = inhibition” value is -3.19%.
On to `COc1ccc(NC(=O)c2cccc3c2C(=O)N(CC2CCCO2)C3)cc1OC` (stereo not drawn), for which the Potency is 26.9 µM (active).

The values are drawn from PubChem BioAssay AID588342 (National Center for Advancing Translational Sciences (NCATS), 2011).
